# Shown are actives, neighbours in structure and some others; about 6.4% of the full set was active somewhere.
# RORg inh = ROR gamma (mouse) transcription inhibition; Drosophila S2 Gal4-RORgamma UAS-luciferase reporter, 20 h; 310,000 tested, 5.4% active; Potency, µM (highest dose often 53.6 µM), for the others: at the top dose activity change, negative = inhibition, hits mostly inhibitors; also: nearly all actives have a fitted effect of over 60% in size
# Target sequence (P51450 whole entry, looked up, the tested form may be a part): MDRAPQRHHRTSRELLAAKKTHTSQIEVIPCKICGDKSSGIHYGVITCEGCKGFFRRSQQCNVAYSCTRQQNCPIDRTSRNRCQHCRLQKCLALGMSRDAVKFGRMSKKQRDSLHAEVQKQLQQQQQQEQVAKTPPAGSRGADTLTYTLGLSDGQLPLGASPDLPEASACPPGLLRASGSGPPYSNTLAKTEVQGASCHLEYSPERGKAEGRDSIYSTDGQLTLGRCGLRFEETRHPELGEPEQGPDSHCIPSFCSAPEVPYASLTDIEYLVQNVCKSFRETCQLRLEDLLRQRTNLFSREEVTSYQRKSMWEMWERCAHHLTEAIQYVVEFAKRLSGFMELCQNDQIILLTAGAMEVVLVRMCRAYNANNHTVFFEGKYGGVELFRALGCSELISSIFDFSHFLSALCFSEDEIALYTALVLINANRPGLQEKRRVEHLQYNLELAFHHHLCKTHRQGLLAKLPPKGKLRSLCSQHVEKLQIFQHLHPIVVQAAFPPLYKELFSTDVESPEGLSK
#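 Drosophila Schneider cells stably carrying a metallothionein-driven Gal4 DBD–ROR gamma fusion and a UAS-Photinus luciferase reporter were exposed to compound for 1 hr, then induced with copper sulfate (700 uM final) for 20 hr at ambient temperature before luminescence reading.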
# Gal4-VP16 FLuc = counter-screen for ROR gamma inhibitors: Gal4-VP16 reporter. Drosophila S2 Gal4-VP16 UAS-luciferase, luminescence, 20 h. Potency, µM (series often up to 53.6 µM), without a hit: at the top dose activity, negative = inhibition, usual class: inhibitors. 310,000 tested, 3.5% active. AID 2546;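 also: Gal4-VP16 expression switched on by copper sulfate through the metallothionein promoter; nearly all actives have a fitted effect of over 50% in size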
# Luc counter = blocks Kinase-Glo luciferase, a counter-screen artifact | Potency, µM (doses to about 38.3 µM), for inactives: at the highest dose activity change, negative = inhibition, usual class: inhibitors | 200,000 tested, 0.28% active | Kinase-Glo luciferase, ATP luminescence, 8 min; also: nearly all actives have a fitted effect of over 60% in size
#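 Compounds were added to a substrate mix at pH 7.2 (50 mM imidazole, 10 uM ATP, within the enzyme's linear range), followed by Kinase-Glo detection reagent; luminescence was measured after 8 minutes at ambient temperature.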
# Starred values were filed as active, the others as inactive; ? = inconclusive; · = no result given; [ ] = another dose, or the depositor's remark. Calls follow the shape of the dose curve; as a rule, active = well fitted curve in the direction sought with a large enough effect; inconclusive = small, poorly fitted or top-dose-only effect, or another doubt; inactive = no such curve, though single readings can be large; an effect the other way counts as inactive or inconclusive. % is scaled to controls: 0 for no effect and ±100 for the full control effect; potency is read from the fitted curve at half-maximal effect.
SMILES,RORg inh,Gal4-VP16 FLuc,Luc counter
COc1ccc(CCNC(=S)NC(=O)c2c(-c3ccccc3Cl)noc2C)cc1OC,8.9µM*,?,·
COC(=O)CSc1ccc(S(=O)(=O)N2CCCCCC2)cc1[N+](=O)[O-],1%,-2%,0%
CCn1c(SCC(=O)NCc2ccccc2)nnc1C(CO)NC(=O)c1ccccc1 (stereo unspecified),-7%,1%,·
O=C(NC(=S)NCC1CCCO1)c1ccco1 (stereo unspecified),-9%,3%,-2%
COc1cc2c(cc1OC)C(=S)NC1(CCCC1)C2,2µM*,14µM*,4%
Cc1cccc(NC(=S)N2CCN(S(=O)(=O)c3ccc(F)cc3)CC2)c1,13µM*,-16%,·
CC12CCC(C/C1=N\OC(=O)c1c(F)cccc1F)C2(C)C (stereo unspecified),34%,-4%,·
COc1ccc(CCN2CC(C(=O)NCCc3cccnc3)CCC2=O)cc1 (stereo unspecified),-11%,2%,·
Cc1cc(C)c(NC(=O)CSc2nc(COc3ccccc3)nc3ccccc23)c(C)c1,?,16µM*,-7%
C=CC[n+]1c(-c2ccc(OCC)cc2)csc1NNC(=O)Nc1ccccc1,16µM*,?,-2%
O=C(NCCN1CCNC1=O)C1CCC(=O)N(Cc2cccc(C(F)(F)F)c2)C1 (stereo unspecified),-4%,4%,·
COC(=O)[C@H](CCSC)NC(=O)C/C=C\[C@@H](C)[C@@H](CO)OC,-5%[10 µM],-7%[10 µM],·
O=C(NC(=S)Nc1ccccc1F)c1ccc(Br)o1,4.5µM*,?,4%
COc1ccc(CNC2CCSc3ccccc32)cc1OC (stereo unspecified),34%,0%,·
Cc1cc(C)nc(-n2nc(C)cc2NC(=O)CNCc2ccccc2)n1,5.6µM*,?,-7%
Cc1cc(C)cc(NC(=S)N2CCN(Cc3ccccc3)CC2)c1,7.1µM*,?,2%
N#Cc1ccc(C(=O)Nc2nc3ccccc3[nH]2)cc1,3.5µM*,7.1µM*,·
COc1ccc(/C=N\NC(=O)c2ccccc2)cc1COc1ccc(F)cc1,18µM*,11µM*,·
Nc1[nH]c(N=NC(=O)c2ccc(Cl)cc2)c2ccccc12,5.6µM*,?,-3%
COc1ccc(/C=C2/C(=O)C(C)(C(C)C)CCC2C)cc1 (stereo unspecified),32%,10%,·
O=C1CCCC=C1[C@H](O)CCCCBr,-4%[10 µM],12%[10 µM],·
Cc1cccc(N2CCN(C(=O)C3CCC(=O)N(C4CC4)C3)CC2)c1C (stereo unspecified),3%,-2%,·
COc1cc(NC(=O)CSc2nnc3c(n2)[nH]c2ccc(S(=O)(=O)NC(C)C)cc23)cc(OC)c1OC,-8%,-9%,0%
CC(C)(C)c1nnc(NC(=O)c2cc(-c3ccccc3)nc3ccccc23)s1,5.6µM*,10µM*,4%
CCN(CC)C(=O)C1CCCN(C(=O)c2cc(COc3ccc4ncccc4c3)on2)C1 (stereo unspecified),31%,?,·
SMILES,RORg inh,Gal4-VP16 FLuc,Luc counter
COc1ccccc1C(=O)Nc1cc(C)c(OCC(=O)N2CCOCC2)c(C)c1,-7%,-10%,·
CCOC(=O)N1CCN=C1SCc1ccc(Cl)c(Cl)c1,31%,-1%,1%
CO[C@@H](CCOCc1ccccc1)C[C@H]1O[C@H](C(=O)OC(C)C)C=C[C@@H]1C,-5%,-12%,-3%
CN(C)S(=O)(=O)c1ccc(C(=O)NCCN2C(=O)S/C(=C\c3cccnc3)C2=O)cc1,-6%,2%,0%
CCCOC1CCCN(C(=O)c2cc(COc3ccc(-n4cncn4)cc3)on2)C1 (stereo unspecified),?,-1%,·
N#CCCn1c(=O)c(-c2cccs2)nc2cnc(OCc3ccccc3)nc21,-44%,2%,0%
CCOc1cc(NC(=S)Nc2cccc(OC)c2)c(OCC)cc1NC(=O)c1ccc(C)cc1,7.9µM*,16µM*,-3%
Brc1csc(C=Nc2ccc3c(c2)OCCOCCOCCOCCO3)c1,-14%,-7%,-3%
COC(=O)N/N=C(\C)c1cccs1,8%,-9%,·
S=C(NCC1CCCO1)NC1CCCC1 (stereo unspecified),13µM*,-22%,0%
CCOC(=O)N1CCC(Nc2ccc(N3C(=O)C4CCCCC4C3=O)cc2[N+](=O)[O-])CC1 (stereo unspecified),9%,-5%,-2%
COc1ccc(-c2cc(C(=O)c3c(N)n(C)c(=O)n(C)c3=O)c3ccccc3n2)cc1,14µM*,11µM*,·
CCN(C(=O)CN1C(=O)S/C(=C\C=C\c2ccccc2)C1=O)C1CCS(=O)(=O)C1 (stereo unspecified),-24%,-4%,·
COC(=O)c1ccc(/C=C/c2ccc3cccc(OC(C)=O)c3n2)cc1,5.6µM*,3.5µM*,?
COc1ccc(C)cc1N(C(=O)c1ccco1)C(C(=O)NC1CCCC1)c1ccc(N2CCOCC2)cc1 (stereo unspecified),27%,2%,·
Cc1ccc(CNc2ncnc3ccc(-c4c(C)noc4C)cc23)o1,-27%,-6%,·
CCCNC(=S)Nc1ccc(CC(=O)OC)cc1,-40%,7%,·
COc1ccc(NC(=S)N2CCN(c3ccccn3)CC2)cc1OC,?,-20%,·
CN(C)CCNC(=S)NC1CCCCC1,-13%,1%,3%
CC(=O)c1ccccc1NS(=O)(=O)c1cccc2nonc12,-30%,0%,·
Cn1cc(C(=O)O)c(-c2ccc3c(c2)OCCCO3)n1,2%,1%,·
CCOc1ccc(C(=O)NC(=S)NCc2cccnc2)cc1,?,-22%,0%
Cc1c(Cl)c(-c2n[nH]c(=S)n2Cc2ccco2)nn1C,11µM*,-24%,-2%
COc1ccc(-c2cc(C(=O)N3CCN(c4ccc(F)cc4)CC3)no2)cc1OC,45%,6%,·
C[C@@H]1C[C@@H]([C@@H](C)CC2CC(=O)NC(=O)C2)C(=O)[C@@H](C)C1,0.22µM*,0%,2%[39.9 µM]
SMILES,RORg inh,Gal4-VP16 FLuc,Luc counter
COc1cc2c(cc1NC(=O)COC(=O)C(CCSC)NC(=O)c1ccccc1Cl)oc1ccccc12 (stereo unspecified),10µM*,?,0%
Cc1cccc(/C=C2\CCC(=C3SCCCS3)C2=O)c1,0.28µM*,3.5µM*,?
O=C(Cn1nnc(-c2ccccc2)n1)N/N=C/c1ccco1,0%,-11%,6%
CC(C)C(=O)Nc1cccc(NC(=S)NC(=O)c2ccccc2Cl)c1,-19%,1%,4%
O=C1NC(C(=O)O)=CC(c2ccc([N+](=O)[O-])cc2)N1 (stereo unspecified),-7%,-4%,·
Fc1cccc(Cc2noc(CN3CCCCC3c3ccccn3)n2)c1 (stereo unspecified),-14%,5%,0%
COc1ccc(O)c(/C=N/NC(=S)Nc2cccc(S(=O)(=O)N(C)C)c2)c1,?,?,-2%
Clc1ccccc1-c1nccc(-n2ccnc2)n1,-22%,6%,-3%
O=C(CSCc1ccco1)Nc1cc(C(F)(F)F)ccc1N1CCOCC1,-9%[10 µM],-1%,-1%
CCC(C)C(NC(=O)OC(C)(C)C)C(=O)NC1COC2CC(n3ccc(=O)[nH]c3=O)OC12 (stereo unspecified),-21%,5%,·
O=C(COC(=O)c1cccs1)NCc1ccco1,20%[10 µM],-1%,13%
Cc1[nH]n(C(N)=S)c(=O)c1N=Nc1cc(-c2ccc(Br)cc2)[nH]n1,1.6µM*,-9%,1%
COc1ccccc1NS(=O)(=O)c1cc(NC(=O)/C=C/c2cccs2)ccc1N1CCOCC1,-3%[10 µM],0%,1%
CCOc1ccc(OCCn2c(=S)[nH]c3c(N)ncnc32)cc1,2.5µM*,4%,1%
C[C@H](NC(=O)c1nc[nH]c1C(=O)NCc1ccccc1)C(=O)OC(C)(C)C,-37%,-3%,·
CCN(CC)Cc1nc2c(c(=O)[nH]1)C1(CCCCC1)Cc1ccccc1-2,11µM*,11µM*,1%
CC(CCc1ccccc1)NC(=O)COC(=O)c1ccccc1O (stereo unspecified),18%,-6%,·

# Screening results from PubChem.
